Source: the supplement of paper PMC10849652
Of roughly 7,900 targets only a part is listed; those with a hit were picked by preference. About 0.6% of all pairs of compound and target were hits. A number with no mark means an inactive call.

Columns and labels:
Test in all cases: log2 fold change, soluble protein after heating vs DMSO (PISA); higher = thermal stabilisation; K562 cells, 10 uM, 30 min; active = over 0.2 and 3.5 SD of the protein, either way, in both replicates (recomputed)
[1] = compound: CS(=O)(=O)c1ccc(-c2cnc(N)c(C(=O)Nc3ccccc3)n2)cc1
Outline: (§1)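 K562 cells (2×10^6 cells/mL) were treated with 10 μM compound for 30 min, and aliquots were heated for 3 min over 48°C-58°C. Pooled aliquots were extracted in PBS with 0.5% NP-40 at 4°C, and the supernatant after 21,000xg for 90 min was measured by TMTpro 16plex LC-MS/MS with channel sums equalised. Reported thermal stability, relative to control samples and from duplicates, is a log2 fold change.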

crizotinib = compound: C[C@@H](Oc1cc(-c2cnn(C3CCNCC3)c2)cnc1N)c1c(Cl)ccc(F)c1Cl [crizotinib]
Outline: as §1

[2] = compound: C[C@@H]1COCCN1C2=NC(=NC(=C2)C3(CC3)S(=O)(=O)C)C4=C5C=CNC5=CC=C4
Outline: as §1

[3] = compound: C[C@H](C1=CC=C(C=C1)C(=O)NC2=C3C=CNC3=NC=C2)N
Outline: as §1

duvelisib = compound: C[C@H](Nc1ncnc2nc[nH]c12)c1cc2cccc(Cl)c2c(=O)n1-c1ccccc1 [duvelisib]
Outline: as §1

gandotinib = compound: Cc1cc(Nc2cc(CN3CCOCC3)c3nc(C)c(Cc4ccc(Cl)cc4F)n3n2)n[nH]1 [gandotinib]
Outline: as §1

tozasertib = compound: Cc1cc(Nc2cc(N3CCN(C)CC3)nc(Sc3ccc(NC(=O)C4CC4)cc3)n2)n[nH]1 [tozasertib]
Outline: as §1

[4] = compound: Cc1cc(SCc2sc(-c3ccc(C(F)(F)F)cc3)nc2C)ccc1OCC(=O)O
Outline: as §1

doramapimod = compound: Cc1ccc(-n2nc(C(C)(C)C)cc2NC(=O)Nc2ccc(OCCN3CCOCC3)c3ccccc23)cc1 [doramapimod]
Outline: as §1

ispinesib = compound: Cc1ccc(C(=O)N(CCCN)[C@@H](c2nc3cc(Cl)ccc3c(=O)n2Cc2ccccc2)C(C)C)cc1 [ispinesib]
Outline: as §1

UniProt O14757, sequence (O14757 whole entry, looked up): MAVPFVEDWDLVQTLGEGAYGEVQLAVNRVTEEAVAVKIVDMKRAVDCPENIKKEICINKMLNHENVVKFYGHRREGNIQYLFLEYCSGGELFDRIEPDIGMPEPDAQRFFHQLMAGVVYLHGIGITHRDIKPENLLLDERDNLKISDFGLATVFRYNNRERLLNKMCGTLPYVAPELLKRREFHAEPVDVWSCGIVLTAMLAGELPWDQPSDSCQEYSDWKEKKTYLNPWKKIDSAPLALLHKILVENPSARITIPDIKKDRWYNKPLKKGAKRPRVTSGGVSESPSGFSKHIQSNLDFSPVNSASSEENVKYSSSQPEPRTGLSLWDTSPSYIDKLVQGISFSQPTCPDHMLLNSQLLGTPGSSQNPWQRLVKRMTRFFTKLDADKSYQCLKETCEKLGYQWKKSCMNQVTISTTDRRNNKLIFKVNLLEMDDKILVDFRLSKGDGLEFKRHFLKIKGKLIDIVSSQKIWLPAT
UniProt P20674, sequence (P20674 whole entry, looked up): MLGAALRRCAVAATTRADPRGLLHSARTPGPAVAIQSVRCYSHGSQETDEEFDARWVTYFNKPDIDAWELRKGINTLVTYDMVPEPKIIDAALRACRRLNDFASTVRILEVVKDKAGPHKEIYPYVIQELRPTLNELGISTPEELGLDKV
UniProt P61024, sequence (P61024 whole entry, looked up): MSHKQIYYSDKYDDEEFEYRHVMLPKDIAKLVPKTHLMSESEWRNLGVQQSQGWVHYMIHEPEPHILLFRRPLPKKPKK
UniProt Q99807, sequence (Q99807 whole entry, looked up): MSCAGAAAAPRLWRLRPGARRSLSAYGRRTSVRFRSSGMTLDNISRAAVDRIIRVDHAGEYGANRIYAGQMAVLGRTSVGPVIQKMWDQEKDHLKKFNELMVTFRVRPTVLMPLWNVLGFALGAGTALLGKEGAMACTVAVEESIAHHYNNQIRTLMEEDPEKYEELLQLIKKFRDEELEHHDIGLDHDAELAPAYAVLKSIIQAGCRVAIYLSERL
UniProt Q12996, sequence (Q12996 whole entry, looked up): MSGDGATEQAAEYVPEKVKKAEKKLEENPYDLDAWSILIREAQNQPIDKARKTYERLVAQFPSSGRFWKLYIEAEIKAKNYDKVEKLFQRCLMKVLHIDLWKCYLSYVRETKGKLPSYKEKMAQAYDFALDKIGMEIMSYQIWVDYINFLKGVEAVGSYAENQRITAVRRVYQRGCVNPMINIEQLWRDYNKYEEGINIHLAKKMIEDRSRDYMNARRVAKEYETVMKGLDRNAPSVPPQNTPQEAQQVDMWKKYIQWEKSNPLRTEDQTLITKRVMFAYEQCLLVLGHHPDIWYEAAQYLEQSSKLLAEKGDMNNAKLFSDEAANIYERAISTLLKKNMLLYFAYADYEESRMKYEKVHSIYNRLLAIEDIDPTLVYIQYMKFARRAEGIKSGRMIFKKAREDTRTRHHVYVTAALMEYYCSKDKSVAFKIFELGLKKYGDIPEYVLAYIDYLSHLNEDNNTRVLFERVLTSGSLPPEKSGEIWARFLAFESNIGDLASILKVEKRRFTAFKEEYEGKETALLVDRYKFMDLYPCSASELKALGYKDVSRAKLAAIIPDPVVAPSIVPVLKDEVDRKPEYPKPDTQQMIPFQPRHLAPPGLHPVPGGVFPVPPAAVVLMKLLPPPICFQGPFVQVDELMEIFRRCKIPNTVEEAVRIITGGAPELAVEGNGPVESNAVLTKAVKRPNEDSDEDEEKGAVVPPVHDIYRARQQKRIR
UniProt Q8IX12, sequence (Q8IX12 whole entry, looked up): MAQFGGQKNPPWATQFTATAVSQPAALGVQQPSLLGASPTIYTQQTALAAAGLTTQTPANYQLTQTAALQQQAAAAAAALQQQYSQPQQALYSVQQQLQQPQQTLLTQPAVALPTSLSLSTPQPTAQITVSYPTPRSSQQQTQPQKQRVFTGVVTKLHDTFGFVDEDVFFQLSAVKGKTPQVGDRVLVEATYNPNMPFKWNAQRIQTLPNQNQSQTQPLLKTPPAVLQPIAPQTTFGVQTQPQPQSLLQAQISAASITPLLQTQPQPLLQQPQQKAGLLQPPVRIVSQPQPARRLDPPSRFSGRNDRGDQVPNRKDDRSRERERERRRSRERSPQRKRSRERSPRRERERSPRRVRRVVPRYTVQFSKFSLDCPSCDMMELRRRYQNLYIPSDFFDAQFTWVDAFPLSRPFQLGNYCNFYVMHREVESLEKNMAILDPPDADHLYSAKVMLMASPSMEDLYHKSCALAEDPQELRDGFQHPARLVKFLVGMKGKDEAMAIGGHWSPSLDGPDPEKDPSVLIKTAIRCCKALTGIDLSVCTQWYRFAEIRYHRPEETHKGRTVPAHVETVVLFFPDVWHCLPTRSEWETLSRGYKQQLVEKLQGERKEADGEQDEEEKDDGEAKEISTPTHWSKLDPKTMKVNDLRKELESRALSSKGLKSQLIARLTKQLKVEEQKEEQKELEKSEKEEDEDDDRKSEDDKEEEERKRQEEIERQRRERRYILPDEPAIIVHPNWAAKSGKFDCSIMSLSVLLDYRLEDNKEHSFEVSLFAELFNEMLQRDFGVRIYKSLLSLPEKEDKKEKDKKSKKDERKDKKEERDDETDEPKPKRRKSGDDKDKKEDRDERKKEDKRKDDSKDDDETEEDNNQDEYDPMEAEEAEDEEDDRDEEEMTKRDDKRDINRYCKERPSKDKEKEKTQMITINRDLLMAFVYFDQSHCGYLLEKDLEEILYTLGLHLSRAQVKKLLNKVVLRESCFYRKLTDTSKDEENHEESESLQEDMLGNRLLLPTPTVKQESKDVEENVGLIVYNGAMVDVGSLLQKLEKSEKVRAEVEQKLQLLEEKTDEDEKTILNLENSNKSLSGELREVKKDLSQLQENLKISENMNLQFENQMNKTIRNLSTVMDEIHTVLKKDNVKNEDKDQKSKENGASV
UniProt Q8N684, sequence (Q8N684 whole entry, looked up): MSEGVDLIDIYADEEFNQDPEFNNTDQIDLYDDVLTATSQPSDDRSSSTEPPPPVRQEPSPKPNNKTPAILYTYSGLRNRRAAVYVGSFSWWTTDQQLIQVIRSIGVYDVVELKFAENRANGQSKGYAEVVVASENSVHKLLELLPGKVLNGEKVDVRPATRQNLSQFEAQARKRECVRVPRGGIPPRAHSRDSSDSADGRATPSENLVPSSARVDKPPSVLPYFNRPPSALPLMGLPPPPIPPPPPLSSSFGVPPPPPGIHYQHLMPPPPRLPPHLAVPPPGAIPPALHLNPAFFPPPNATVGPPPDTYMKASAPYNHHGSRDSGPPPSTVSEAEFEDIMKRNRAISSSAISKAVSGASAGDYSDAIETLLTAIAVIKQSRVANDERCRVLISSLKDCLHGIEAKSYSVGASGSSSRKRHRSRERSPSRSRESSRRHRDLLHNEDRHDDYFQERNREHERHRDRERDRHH
UniProt Q5BKX5, sequence (Q5BKX5 whole entry, looked up): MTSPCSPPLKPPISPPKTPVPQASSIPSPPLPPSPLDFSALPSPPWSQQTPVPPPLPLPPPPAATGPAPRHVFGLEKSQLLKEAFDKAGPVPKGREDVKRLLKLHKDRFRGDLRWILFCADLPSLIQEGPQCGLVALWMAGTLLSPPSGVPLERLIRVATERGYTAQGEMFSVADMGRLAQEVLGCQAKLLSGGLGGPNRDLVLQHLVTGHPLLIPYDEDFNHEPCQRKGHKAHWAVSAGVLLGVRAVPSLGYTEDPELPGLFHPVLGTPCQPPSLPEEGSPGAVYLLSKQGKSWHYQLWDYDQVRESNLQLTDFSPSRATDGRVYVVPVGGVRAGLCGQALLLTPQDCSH
UniProt Q96MX0, sequence (Q96MX0 whole entry, looked up): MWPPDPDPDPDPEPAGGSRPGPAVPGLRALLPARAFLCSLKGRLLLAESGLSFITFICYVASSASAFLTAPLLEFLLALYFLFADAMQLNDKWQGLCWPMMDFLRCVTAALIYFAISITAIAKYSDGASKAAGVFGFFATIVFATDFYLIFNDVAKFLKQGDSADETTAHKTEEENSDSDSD
UniProt Q00535, sequence (Q00535 whole entry, looked up): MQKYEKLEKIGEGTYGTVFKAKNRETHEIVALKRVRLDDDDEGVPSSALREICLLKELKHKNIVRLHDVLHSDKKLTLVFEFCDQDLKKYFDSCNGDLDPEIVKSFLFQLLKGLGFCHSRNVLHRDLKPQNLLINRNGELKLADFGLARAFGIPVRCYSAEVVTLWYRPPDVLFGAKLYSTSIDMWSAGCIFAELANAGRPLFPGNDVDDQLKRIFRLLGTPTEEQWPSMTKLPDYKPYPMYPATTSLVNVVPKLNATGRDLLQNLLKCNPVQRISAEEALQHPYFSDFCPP
UniProt P19397, sequence (P19397 whole entry, looked up): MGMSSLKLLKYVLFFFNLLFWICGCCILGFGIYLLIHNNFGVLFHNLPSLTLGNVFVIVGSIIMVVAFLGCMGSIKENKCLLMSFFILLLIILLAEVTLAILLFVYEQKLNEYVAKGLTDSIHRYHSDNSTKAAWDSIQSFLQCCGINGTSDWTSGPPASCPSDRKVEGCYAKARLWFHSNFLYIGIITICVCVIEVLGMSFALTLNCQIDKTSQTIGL
UniProt P41208, sequence (P41208 whole entry, looked up): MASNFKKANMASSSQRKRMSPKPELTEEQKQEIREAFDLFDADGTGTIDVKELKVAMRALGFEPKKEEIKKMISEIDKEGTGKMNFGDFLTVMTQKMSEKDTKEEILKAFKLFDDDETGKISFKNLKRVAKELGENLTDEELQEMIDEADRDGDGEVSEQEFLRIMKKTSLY
UniProt P67870, sequence (P67870 whole entry, looked up): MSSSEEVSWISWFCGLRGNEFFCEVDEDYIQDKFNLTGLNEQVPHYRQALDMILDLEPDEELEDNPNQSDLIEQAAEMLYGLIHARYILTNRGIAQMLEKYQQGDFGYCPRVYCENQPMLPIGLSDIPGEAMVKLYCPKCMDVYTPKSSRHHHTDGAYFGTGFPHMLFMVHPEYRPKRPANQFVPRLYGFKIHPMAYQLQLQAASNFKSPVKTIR
UniProt P24311, sequence (P24311 whole entry, looked up): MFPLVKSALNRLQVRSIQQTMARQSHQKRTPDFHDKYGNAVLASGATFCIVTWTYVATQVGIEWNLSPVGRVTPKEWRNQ

Row | Target | log2 fold change [1] | log2 fold change (crizotinib) | log2 fold change [2] | log2 fold change [3] | log2 fold change (duvelisib) | log2 fold change (gandotinib) | log2 fold change (tozasertib) | log2 fold change [4] | log2 fold change (doramapimod) | log2 fold change (ispinesib)
1 | COX7B (UniProt P24311) | -0.026 | 0.013 | 0.02 | -0.171 | 0.034 | 0.05 | 0.072 | 0.014 | -0.067 | 
2 | CAMSAP1 isoform 3 (UniProt Q5T5Y3) | 0.05 | -0.11 | 0.073 | 0.041 | -0.019 | -0.039 | -0.04 | 0.02 | 0.008 | -0.124
3 | CASP3 (UniProt P42574) | 0.017 | 0.036 | -0.059 | -0.057 | -0.025 | -0.019 | -0.036 | -0.05 | -0.022 | -0.004
4 | CMTM3 (UniProt Q96MX0) | 0.063 | -0.007 | -0.002 | -0.133 | 0.028 | 0.132 | -0.026 | -0.102 | -0.065 | 
5 | CD68 (UniProt P34810) | -0.016 |  |  |  |  |  |  |  |  | 
6 | CPSF7 isoform 3 (UniProt Q8N684) | -0.016 | 0.013 | 0.026 | -0.05 | 0.017 | -0.004 | -0.012 | 0.018 | -0.014 | 0.09
7 | CSTF3 (UniProt Q12996) | 0.004 | -0.07 | 0.025 | 0.019 | 0.061 | 0 | -0.021 | -0.031 | -0.022 | 0.082
8 | CSNK2B (UniProt P67870) | 0.05 | -0.037 | 0.049 | -0.128 | 0.075 | -0.027 | 0.006 | -0.005 | -0.002 | 0.016
9 | CDK6 (UniProt Q00534) | 0.062 | -0.033 | -0.042 | -0.004 | 0.033 | -0.009 | 0.001 | -0.012 | 0.018 | 0.024
10 | COQ9 (UniProt O75208) | 0.02 | -0.067 | 0.03 | -0.064 | -0.043 | -0.029 | 0.009 | 0.032 | -0.079 | -0.055
11 | CKS1B (UniProt P61024) | -0.013 | 0.063 | 0.06 | -0.051 | 0.022 | 0 | 0.02 | -0.093 | -0.026 | 0.224
12 | C19orf53 (UniProt Q9UNZ5) | -0.125 | 0.092 | -0.553 | 0.404 | -0.15 | 0.316 | 0.022 | 0.03 | 0.174 | -0.13
13 | C19orf54 (UniProt Q5BKX5) | -0.026 | 0.025 | 0.182 | 0.127 | 0.072 | -0.073 | 0.006 | 0.032 | -0.061 | -0.091
14 | CAMKK2 (UniProt Q96RR4) | 0 | 0.106 | -0.045 | -0.182 | 0.093 | -0.221 | 0.15 | 0 | 0.086 | -0.204
15 | CLN5 (UniProt O75503) | 0.136 | -0.733 | 0.06 | 0.046 | 0.093 | -0.077 | -0.115 | 0.073 | 0.044 | 
16 | CLPX (UniProt O76031) | 0.061 | 0.291 (active) | 0.027 | 0.004 | 0.004 | 0.003 | -0.012 | -0.05 | -0.002 | 0.018
17 | CKB (UniProt P12277) | 0.059 | -0.174 | 0.077 | 0.053 | 0.031 | -0.109 | -0.058 | 0.021 | -0.009 | -0.022
18 | CHEK1 (UniProt O14757) | 0.011 | -0.116 | 0.044 | 0.049 | 0.059 | -0.122 | -0.023 | 0.008 | -0.009 | 0.039
19 | CD53 (UniProt P19397) | 0.101 | 0.047 | 0.005 | -0.084 | 0.234 | -0.016 | -0.165 | -0.11 | 0.103 | 0.023
20 | COX5A (UniProt P20674) | -0.011 | 0.245 | 0.109 | -0.092 | 0.249 | 0.12 | 0.029 | 0.011 | -0.039 | 0.411 (active)
21 | CETN2 (UniProt P41208) | 0.011 | 0.103 | 0.066 | 0.003 | -0.003 | 0.041 | -0.01 | -0.135 | 0.017 | 0.084
22 | CA1 (UniProt P00915) | 0.005 | 0 | 0.046 | -0.094 | -0.001 | -0.036 | 0.018 | 0.019 | -0.012 | 0.116
23 | CRKL (UniProt P46109) | 0.037 | -1.34 (active) | 0.008 | -0.045 | 0.075 | -0.027 | -0.357 | 0.012 | -0.024 | 0.046
24 | CCAR1 (UniProt Q8IX12) | 0.004 | -0.238 | 0.034 | -0.016 | 0.012 | -0.263 (active) | -0.063 | 0.067 | -0.03 | -0.102
25 | CERS2 (UniProt Q96G23) | -0.027 | -0.294 (active) | -0.054 | -0.034 | 0.036 | -0.203 | -0.049 | -0.032 | -0.04 | -0.466 (active)
26 | CERT isoform 3 (UniProt Q9Y5P4) | 0.015 | 0.102 | 0.079 | -0.327 (active) | 0.067 | 0.209 | 0.068 | -0.047 | 0.192 | 0.109
27 | COQ7 (UniProt Q99807) | 0.113 | -0.163 | 0.062 | 0.007 | 0.067 | -0.359 (active) | -0.05 | 0.019 | 0.009 | -0.181
28 | CNDP2 (UniProt Q96KP4) | 0.03 | -0.061 | 0.102 | -0.067 | 0.02 | 0.072 | -0.02 | 0.015 | 0.018 | -0.099
29 | CDK5 (UniProt Q00535) | 0.019 | -0.076 | 0.037 | -0.022 | 0.001 | -0.003 | -0.055 | 0.008 | 0.088 | -0.033
